In PubChem BioAssay one finds inhibition data, which are given here for seven compounds.

Where “and” joins values, the source holds several entries; their conditions need not be identical. Equal values may be shown once. Calls of active or inactive are those of the source. No stated cut-off is given here; in the data, active means inhibition above about 80%; inactive means the rest.
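Further: cells exposed for 96 hours before readout.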

The nature of one test: LFS_MB_1R medulloblastoma cell growth inhibition, synergistic combos for chromothripsis tumors, cisplatin or BGB combos (AID 1671452). The conditions noted are these: LFS_MB_1R medulloblastoma cells, measured here: combination with BGB IC40, at 0.05 µM, stronger effect = higher value.
As usually defined, the inhibition is the relative decrease from the control value, in per cent. Regarding `CNNCc1ccc(C(=O)NC(C)C)cc1`, the inhibition is 11.1% and -7.89%.
Still for that read-out and setting: to `O=NN(CCCl)C(=O)NC1CCCCC1` belongs -47.7% and -29.7%.
Same read-out and setting: to `O=NN(CCCl)C(=O)NCCCl` belongs -13.6%; to `O=c1c(O)c(-c2ccc(O)c(O)c2)oc2cc(O)cc(O)c12`, 7.65%; to `Nc1nc(=S)c2[nH]cnc2[nH]1`, 5.91%.
For `CC(N)C12CC3CC(CC(C3)C1)C2` (stereo not given), the inhibition is -22.2%.
On the same count and under the same terms, to `O=c1oc2c(O)c(O)cc3c(=O)oc4c(O)c(O)cc1c4c23` belongs -1.97%.

The same test, now with this note: LFS_MB_1R medulloblastoma cells, measured here: combination with cisplatin, at 0.5 µM, stronger effect = higher value.
Consider `CNNCc1ccc(C(=O)NC(C)C)cc1`, for which the inhibition was 9.64% and -15.3%.
The same measure, in the same setting: to `O=NN(CCCl)C(=O)NC1CCCCC1` belongs -17.2% and -26.3%.
Same read-out and setting: to `O=NN(CCCl)C(=O)NCCCl` belongs 10.3%; to `O=c1c(O)c(-c2ccc(O)c(O)c2)oc2cc(O)cc(O)c12`, -39%; to `Nc1nc(=S)c2[nH]cnc2[nH]1`, -61.3%.
Still for that read-out and setting: to `CC(N)C12CC3CC(CC(C3)C1)C2` (stereo not given) belongs -47.8%.
Turning to `O=c1oc2c(O)c(O)cc3c(=O)oc4c(O)c(O)cc1c4c23`, the inhibition is -11.4%.

Staying with this test, now noted: LFS_MB_1R medulloblastoma cells, measured here: combination with cisplatin, at 5 µM, stronger effect = higher value.
As to `CNNCc1ccc(C(=O)NC(C)C)cc1`, the inhibition was -32.2% and -1.85%.
On the same count and under the same terms, to `O=NN(CCCl)C(=O)NC1CCCCC1` belongs -19.8% and 0.28%; to `O=NN(CCCl)C(=O)NCCCl`, -12%.
Take `O=c1c(O)c(-c2ccc(O)c(O)c2)oc2cc(O)cc(O)c12`: the inhibition is -2.19%.
Still for that read-out and setting: to `Nc1nc(=S)c2[nH]cnc2[nH]1` belongs -34.3%; to `CC(N)C12CC3CC(CC(C3)C1)C2` (stereo not given), -25.5%; to `O=c1oc2c(O)c(O)cc3c(=O)oc4c(O)c(O)cc1c4c23`, -1.35%.

The nature of a further test: HTB85 osteosarcoma cell growth inhibition, synergistic combos for chromothripsis tumors, BGB or cisplatin IC20 combos (AID 1671453).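 Further: 0% = vehicle DMSO and 100% = high DMSO killing control.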 The conditions noted are these: HTB85 osteosarcoma cells, drug combinations, at 0.5 µM, stronger effect = higher value.
For `CNNCc1ccc(C(=O)NC(C)C)cc1`, the inhibition is -1.94% (inactive) and -4.22% (inactive).
Same read-out and setting: to `O=NN(CCCl)C(=O)NC1CCCCC1` belongs -14.3% (inactive) and -7.5% (inactive); to `O=NN(CCCl)C(=O)NCCCl`, -10.6% (inactive).
On the same count and under the same terms, to `O=c1c(O)c(-c2ccc(O)c(O)c2)oc2cc(O)cc(O)c12` belongs -16.3% (inactive); to `Nc1nc(=S)c2[nH]cnc2[nH]1`, 1.06% (inactive); to `CC(N)C12CC3CC(CC(C3)C1)C2` (stereo not given), -15.6% (inactive).
Still for that read-out and setting: to `O=c1oc2c(O)c(O)cc3c(=O)oc4c(O)c(O)cc1c4c23` belongs -9.37% (inactive).

Staying with this test, now noted: HTB85 osteosarcoma cells, drug combinations, measured here: with BGB IC20, at 0.5 µM, stronger effect = higher value.
Regarding `CNNCc1ccc(C(=O)NC(C)C)cc1`, the inhibition was 2.72% and -14.1%.
Same read-out and setting: to `O=NN(CCCl)C(=O)NC1CCCCC1` belongs -27% and -24%; to `O=NN(CCCl)C(=O)NCCCl`, -23%.
For `O=c1c(O)c(-c2ccc(O)c(O)c2)oc2cc(O)cc(O)c12`, the inhibition is -21.8%.
As to `Nc1nc(=S)c2[nH]cnc2[nH]1`, the inhibition turned out to be 3.8%.
The same measure, in the same setting: to `CC(N)C12CC3CC(CC(C3)C1)C2` (stereo not given) belongs -39.8%; to `O=c1oc2c(O)c(O)cc3c(=O)oc4c(O)c(O)cc1c4c23`, -9.05%.
